# NADH coupling = inhibitors of PK/LDH coupling enzymes, profiling panel, artefact control, biochemical, MLSMR library; 65,000 compounds, 0.02% hits; IC50, µM (top dose mostly 10 µM), without a hit: at the top dose inhibition; coupled PK/LDH NADH assays, four targets; AID 774, 2007;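 active = single-dose screening hits from any of four coupled enzyme assays that gave an IC50 when retested across doses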;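 also: the DPM-DC format reads NADH fluorescence rather than 340 nm absorbance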
# PMK inhibit = S. pneumoniae PMK inhibitors, primary screen, biochemical, mevalonate pathway, pilot trial included; phosphomevalonate kinase (Streptococcus pneumoniae D39); purified PMK, PK/LDH-coupled NADH absorbance 340 nm; inhibition, % at 10 µM; 65,000 compounds, 0.49% hits; AID 539, 2006;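 active = top-ranked compounds by inhibition in the single 10 µM screen, taking a fixed number of the strongest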;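 also: 0% = full reaction with DMSO carrier and 100% = background rate without enzyme reaction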
# A340 absorber = compound light absorbance at 340 nm, profiling panel, artefact control, biochemical, MLSMR library, data from PS, PMK, MK assays. compound absorbance at 340 nm, fold over control. fold change at 10 µM. 65,000 tested, under 10 active;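 active = at 10 µM dose, initial 340 nm absorbance at least 2 fold that of control wells; inactive = change under 2 fold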;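 also: initial absorbance extrapolated from kinetic A340 decline of NADH oxidation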
# MK inhibit = S. pneumoniae MK inhibitors, primary screen, biochemical, PK/LDH-coupled NADH absorbance. inhibition, % at 10 µM. purified MK, PK/LDH-coupled NADH absorbance 340 nm. 65,000 compounds, 0.48% hits;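 active = ranked among the strongest by inhibition in the single 10 µM screen, a fixed top-ranked set picked for dose follow-up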
# DPM-DC inhibit = S. pneumoniae DPM-DC inhibitors, primary screen, biochemical, PK/LDH-coupled NADH fluorescence; calls only at 10 µM; 65,000 compounds, 0.49% hits; diphosphomevalonate decarboxylase (Streptococcus pneumoniae D39); purified DPM-DC;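 active = the 320 compounds with the highest percent inhibition in the single-dose primary screen, excluding strongly autofluorescent ones, cut at about 32% in these data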;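 also: kinetic rate of NADH fluorescence loss reporting ADP formed by the decarboxylase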
# Autofluor 339 = intrinsic fluorescence of library compounds, ex339/em460 – biochemical, MLSMR library, data from DPM-DC assay, artefact control, profiling panel; 65,000 compounds, 5.5% hits; compound autofluorescence, ex339/em460 nm, NADH buffer; hits give high values; 1 = no-compound wells, NADH background; fluorescence fold increase at 10 µM;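 active = at 10 µM, mean starting fluorescence two-fold or more over control wells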;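 also: signal is the first read of a kinetic run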
# The depositor's hits bear a star; i = inactive; / = no result given; + = active, no number. Only some compounds are listed: those with a hit (about 6.8% of all), similar ones and a draw of the others.
SMILES,NADH coupling,PMK inhibit,A340 absorber,MK inhibit,DPM-DC inhibit,Autofluor 339
O=C(CN1CCC(O)(c2ccc3c(c2)OCO3)CC1)OC1CCCCC1,3%,13,0.97,6,i,1
Cc1ccc2nc(C(O)C(O)c3nc4ccc(C)cc4[nH]3)[nH]c2c1 (centres undefined),5%,13,1,1,i,1.2
COc1ccc(-c2cc3nc(C)c(CCC(=O)NCc4ccco4)c(C)n3n2)c(OC)c1,5%,8,1,0,i,2.2*
COCCn1c(=NC(=O)CSC(C)=O)sc2cc(OC)ccc21,13%,4,1.1,5,i,1.4
CCc1ccccc1N(C(=O)CCC(=O)Nc1cc(C)on1)C(C(=O)NC1CCCC1)c1ccco1 (centres undefined),5%,9,0.98,4,i,1.1
CCN(CC)CCCNC(=O)c1cc(-c2ccc(Cl)c(Cl)c2)on1,6%,14,0.99,3,i,1.1
CCOC(=O)c1cnc2c(C(=O)OC)cccc2c1NCc1ccco1,6%,5,1.1,6,/,3.4*
CC(NC(=O)c1cccc(N2CCCC2=O)c1)c1ccc2c(c1)OCCO2 (centres undefined),17%,18,1,0,+,1.4
O=C(NC12CC3CC(CC(C3)C1)C2)c1ccccc1O,7%,6,1,9,i,2.2*
O=C(NCCN1CCOCC1)c1ccc2c(c1)N(Cc1ccccc1)C(=O)CS2,2%,19,1,3,i,1.1
Cc1c(-c2ccccc2)c(P(=O)(N2CCOCC2)N2CCOCC2)c2ccccn12,6%,12,1,0,/,5*
COc1ccc(-c2cc(C(F)(F)F)n3ncc(C(=O)NCC4CCCO4)c3n2)cc1 (centres undefined),2%,5,1.1,8,/,3*
CC1(C)Cc2c(c(-c3ccccc3)nc3[nH][nH]c(=O)c23)CO1,4%,5,1,5,i,1
COc1ccc2nc(SCC(=O)N3CCCCCC3)c(C#N)cc2c1,8%,4,1,12,i,1.3
Cc1ccc(-c2nnc3ccc(SCC(=O)Nc4cc(C)on4)nn23)cc1,5%,10,1,3,i,2*
Cc1[nH]c2ccc3c(ncn3CCC#N)c2c1C,3%,6,1,4,i,1.1
CCOc1ccccc1CN1C(=O)NC(C)(c2ccccc2)C1=O (centres undefined),4%,11,1,0,i,1.1
Cc1ccc(NC(=O)CS(=O)(=O)c2c[nH]c3ccccc23)c(C)c1,3%,2,1,6,i,1.1
O=C(O)c1cnn2c(C(F)(F)F)cc(-c3ccco3)nc12,1%,0,1.1,4,i,1.2
CCOC(=O)c1cc2c(=O)n3ccccc3nc2n(Cc2ccccc2Cl)c1=N,1%,1,1,0,/,2.3*
Cc1ccc2cc(C#N)c(NCCNC(=O)C3CCC3)nc2c1C,12%,14,1.1,1,i,3.1*
CCOc1ccc(S(=O)(=O)Nc2ccccc2C(=O)Nc2ccccc2N2CCOCC2)cc1,2%,10,0.99,1,i,1
COc1ccc(-n2nc3cc(C)c(NC(=O)CC(C)C)cc3n2)cc1,6%,7,1.1,5,/,2.1*
CCOc1cccc(N2C(=O)CC(NCc3ccc(S(N)(=O)=O)cc3)C2=O)c1 (centres undefined),8%,17,1.1,4,i,1.1
Cn1c(-c2ccccc2)cc(=O)c2ccccc21,2%,2,1,10,i,1.1
SMILES,NADH coupling,PMK inhibit,A340 absorber,MK inhibit,DPM-DC inhibit,Autofluor 339
COCC(=O)N(Cc1cc2ccc(C)cc2[nH]c1=O)c1ccc(OC)cc1,3%,4,1,5,i,1.2
COCc1cc(C)nc(N2CCN(c3ccccc3)CC2)c1C#N,0%,0,1,0,i,1.2
COc1ccc(-c2cc3ccccc3oc2=O)cc1NC(=O)c1ccc(Br)o1,1%,0,1.2,2,/,3.8*
N#Cc1cc2c(=O)n3ccccc3nc2n(CCCN2CCOCC2)c1=O,12%,14,1,10,/,3.9*
Cc1ccc(C(=O)OCc2cn3ccccc3n2)cc1,2%,5,1,1,i,1.1
COc1ccc(N(Cc2cc3cc(OC)ccc3[nH]c2=O)C(=O)c2cccnc2)cc1,10%,4,1.1,10,i,2.7*
COc1ccc2nc(NC(=O)C(NS(=O)(=O)c3cccs3)C(C)C)sc2c1 (centres undefined),1%,11,1,0,i,1.1
CN(C)c1ccc(-c2noc(-c3ccccc3O)n2)cc1,8%,8,1,8,/,5.3*
O=C(c1ccco1)N1CCN(c2nc3ccccc3c(=O)n2-c2ccccc2)CC1,3%,4,1.1,4,i,1.8
CCCc1cc(=O)oc2cc(C)c3c(C)coc3c12,5%,2,1,7,/,2.1*
COc1ccc2nc3oc(C(=O)N4CCCCC4)cc3cc2c1,16%,9,1,0,/,3.4*
CNc1nc(NC)nc(-n2c(C(F)(F)F)nc3ccccc32)n1,0%,0,1.1,1,i,1.1
O=C1NC(=O)c2cc(NC(=O)C3CCCCC3)ccc21,4%,3,1.1,5,/,3.6*
Cc1c(NC(=O)C(C)OC(=O)CC2Sc3ccccc3NC2=O)c(=O)n(-c2ccccc2)n1C (centres undefined),1%,0,1,4,i,1.1
CCOC(=O)c1c(NC(=O)c2nn(CC)cc2Br)sc(C)c1C,4%,6,1.1,1,/,3.5*
CC1CCN(C(=O)CSc2nc3ccccc3[nH]2)CC1,3%,32*,1.1,1,i,1
CCCCn1c(SCC(=O)Nc2ccc(OC)cc2)nc2ccc(N3CCOCC3)cc2c1=O,7%,4,0.98,7,i,2.4*
O=C(c1cnsn1)N1CCN(c2ccccn2)CC1,2%,6,1,7,i,1.1
Cc1cc(OCC(=O)NCCO)ccc1Cl,3%,2,1.1,6,i,1.1
CCOC(=O)c1c(-c2ccccc2)csc1NC(=O)c1nn(CC)cc1Br,4%,4,1.1,4,/,3.5*
CCOC(=O)c1cnc2sc3c(n2c1=O)CCCC3,9%,15,1.1,3,/,5*
COC(=O)/C(=C1/Oc2cc3c(cc2S1)OCO3)C(F)(F)F,11%,13,1.1,8,i,2.2*
CCOc1cc(CN2CCN(C(=O)c3ccco3)CC2)ccc1OC,7%,0,1.1,51*,i,1

# Screens (PubChem BioAssay)
